Consider five compounds from PubChem BioAssay.

Active and inactive are the calls of the source. Unless noted, no rule for the calls is given here.

Experiment [1] in a line: compounds binding Alexa647 anti-His antibody – biochemical, small-molecule microarray, 635 nm fluorescence, artefact control for SMM control protein annotation, primary screen (AID 1128).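 Also: score merges feature fluorescence with signal-to-noise for each printed compound spot.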 The note with it: higher = more signal.
In experiment [2] the test system is Human papillomavirus type 1a E7 protein (residues 1-88). Nature of the experiment: HPV1a E7 small-molecule binders, primary screen, biochemical, small-molecule microarray, residues 1-88, 635 nm (AID 1129). Particulars: small-molecule microarray binding, fluorescence 635 nm; higher = more signal.
For experiment [3], the target named is Focal adhesion kinase 1 (Homo sapiens) (UniProt Q05397). Nature of the experiment: PTK2 protein binding on printed compound slides – biochemical, small-molecule microarray, 635/667 nm fluorescence, BSA, DTT, primary screen (AID 1130).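 Also: composite of spot emission at 667 nm and signal to noise over triplicate slides.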 The note with it: 635 nm fluorescence, higher = more signal.
Focal adhesion kinase 1 (Homo sapiens), sequence (Q05397 whole entry, looked up): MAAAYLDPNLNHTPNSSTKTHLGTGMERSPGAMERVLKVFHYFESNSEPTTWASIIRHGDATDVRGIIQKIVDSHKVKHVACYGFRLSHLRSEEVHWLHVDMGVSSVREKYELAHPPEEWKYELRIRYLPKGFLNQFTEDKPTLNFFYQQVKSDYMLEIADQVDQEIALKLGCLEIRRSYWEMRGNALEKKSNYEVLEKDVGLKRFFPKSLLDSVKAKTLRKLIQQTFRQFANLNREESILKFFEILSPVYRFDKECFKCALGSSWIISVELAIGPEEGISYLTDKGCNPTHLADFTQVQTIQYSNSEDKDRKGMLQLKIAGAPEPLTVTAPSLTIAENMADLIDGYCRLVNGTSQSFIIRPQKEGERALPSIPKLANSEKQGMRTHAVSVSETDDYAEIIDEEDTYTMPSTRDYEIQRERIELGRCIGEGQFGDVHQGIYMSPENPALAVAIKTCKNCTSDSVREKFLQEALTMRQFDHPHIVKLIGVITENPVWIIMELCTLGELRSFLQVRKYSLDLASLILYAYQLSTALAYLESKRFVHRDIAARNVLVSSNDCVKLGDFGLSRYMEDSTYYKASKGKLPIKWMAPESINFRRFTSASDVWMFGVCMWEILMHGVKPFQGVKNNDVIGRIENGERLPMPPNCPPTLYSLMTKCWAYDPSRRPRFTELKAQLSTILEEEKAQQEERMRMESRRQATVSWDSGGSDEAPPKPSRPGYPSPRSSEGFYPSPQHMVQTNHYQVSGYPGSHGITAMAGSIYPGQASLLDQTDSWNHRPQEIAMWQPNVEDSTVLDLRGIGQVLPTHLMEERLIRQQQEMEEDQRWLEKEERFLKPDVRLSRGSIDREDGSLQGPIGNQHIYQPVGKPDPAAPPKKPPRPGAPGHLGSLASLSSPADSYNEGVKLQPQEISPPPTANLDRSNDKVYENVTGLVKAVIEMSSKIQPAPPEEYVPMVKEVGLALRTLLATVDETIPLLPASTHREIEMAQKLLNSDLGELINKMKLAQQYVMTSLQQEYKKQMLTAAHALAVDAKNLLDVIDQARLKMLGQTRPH
The test system of experiment [4] is Fibrinogen (Alexa647-labelled). Nature of the experiment: Alexa647-fibrinogen binding to printed small molecules – biochemical, small-molecule microarray, 635/667 nm fluorescence, artefact control for SMM control-protein annotation, profiling panel (AID 1131).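 Also: z-score merges 667 nm fluorescence with per-spot signal-to-noise over triplicate slides.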 The note with it: fibrinogen-A647 binding fluorescence, higher = more signal.
Experiment [5] concerns the target Follistatin (Homo sapiens) (UniProt P19883). Nature of the experiment: FST protein binding to printed compounds – biochemical, small-molecule microarray, 635/667 nm fluorescence, primary screen (AID 1132). Particulars: 635 nm fluorescence, higher = more signal.
The target of experiment [6] is Fibroblast growth factor 2 (Homo sapiens) (UniProt P09038). The experiment in a line: basic fibroblast growth factor binding to printed compounds – biochemical, small-molecule microarray, 635/667 nm fluorescence, primary screen (AID 1133). The note with it: FGF2, fluorescence 635/667, higher = more signal.
Fibroblast growth factor 2 (Homo sapiens), sequence (P09038 whole entry, looked up): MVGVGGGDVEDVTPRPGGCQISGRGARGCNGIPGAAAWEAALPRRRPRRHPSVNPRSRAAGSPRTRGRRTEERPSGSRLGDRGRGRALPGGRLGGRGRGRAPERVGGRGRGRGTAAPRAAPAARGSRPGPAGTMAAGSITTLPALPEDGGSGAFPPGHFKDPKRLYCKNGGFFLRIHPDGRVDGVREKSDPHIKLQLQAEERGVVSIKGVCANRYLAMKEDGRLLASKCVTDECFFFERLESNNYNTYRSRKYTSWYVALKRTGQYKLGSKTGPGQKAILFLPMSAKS
The nature of experiment [7]: JC-1 mitochondrial potential readout, lung cancer cells – cell-based, A549, JC-1 fluorescence, basal, 24 h, 100 nL, profiling panel (AID 1138).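 Also: A549 lung adenocarcinoma cells under basal conditions with no added stimulus; test concentration not given here.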 Particulars: higher = more signal.
Experiment [8] has as its system Lefty1. Nature of the experiment: Lefty1 protein binding to printed compounds – biochemical, small-molecule microarray, 635/667 nm fluorescence, primary screen (AID 1139). Particulars: fluorescence 635/667, higher = more signal.
Experiment [9] deals with wheat germ agglutinin (Triticum aestivum), Alexa647-labelled. The experiment in a line: Alexa647-WGA lectin binding to printed small molecules – biochemical, small-molecule microarray, 635/667 nm fluorescence, artefact control for SMM control-protein annotation, profiling panel (AID 1140).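 Also: score merges 667 nm feature emission with signal to noise over triplicate slides.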 The note with it: WGA-A647 binding, 635 nm fluorescence, higher = more signal.
For experiment [10], the target named is Luciferin 4-monooxygenase (Photinus pyralis) (UniProt P08659). The experiment in a line: inhibition of purified Photinus pyralis luciferase – biochemical, luminescence, purified enzyme, 2006 set, primary screen (AID 1141).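 Also: cell-free assay with purified firefly luciferase at 100 ng per well in PBS; test concentration not given here.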 Particulars: purified firefly luciferase, SteadyGlo luminescence, 30 min; higher = more signal, called active from +8 up or from −8 down.
Luciferin 4-monooxygenase (Photinus pyralis), sequence (P08659 whole entry, looked up): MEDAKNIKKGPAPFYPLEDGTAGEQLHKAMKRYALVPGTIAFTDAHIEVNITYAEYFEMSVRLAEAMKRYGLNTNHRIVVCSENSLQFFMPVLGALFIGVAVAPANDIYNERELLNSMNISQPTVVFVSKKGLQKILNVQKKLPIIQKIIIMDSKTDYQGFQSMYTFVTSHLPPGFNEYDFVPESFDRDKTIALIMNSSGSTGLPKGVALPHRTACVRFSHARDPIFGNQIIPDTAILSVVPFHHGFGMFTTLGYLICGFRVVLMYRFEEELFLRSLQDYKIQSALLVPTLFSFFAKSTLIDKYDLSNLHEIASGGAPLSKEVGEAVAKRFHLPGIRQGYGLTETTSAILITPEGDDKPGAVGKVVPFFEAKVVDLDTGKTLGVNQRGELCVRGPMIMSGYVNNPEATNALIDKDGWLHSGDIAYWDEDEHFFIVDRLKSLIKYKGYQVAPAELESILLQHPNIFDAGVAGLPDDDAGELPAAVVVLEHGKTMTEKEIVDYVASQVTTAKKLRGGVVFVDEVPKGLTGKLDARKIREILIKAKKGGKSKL

Experiment [11] deals with Wnt5a (protein binding on small-molecule microarray). The experiment in a line: small molecules binding Wnt5a protein – biophysical, small-molecule microarray, 635/667 nm fluorescence, primary screen (AID 1142).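 Also: fluorescence read at 667 nm with signal to noise per printed feature.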 Particulars: 635 nm fluorescence, higher = more signal.
A short description of experiment [12]: ATP-based viability of Huh7 replicon cells – cell-based, CellTiter-Glo luminescence, basal, 48 h, cytotoxicity control for HCV replication inhibitor project, primary screen (AID 1143).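 Also: Huh7 hepatoma cells carrying a hepatitis C replication reporter with no stimulus; test concentration not given here.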 Particulars: higher = more signal, called active from +8 up or from −8 down.
A short description of experiment [13]: Pseudomonas biofilm growth suppression – PAO1 strain, BacTiter-Glo luminescence, LB-PBS, primary screen (AID 1144). Particulars: P. aeruginosa PAO1 biofilm, 12 h, higher = more signal.
Experiment [14] can be described thus: basal CRE-LacZ reporter activity in PC12 – cell-based, unstimulated, primary screen (AID 1145). Particulars: no forskolin, luminescence, 4.5 h, higher = more signal, called active from +8 up or from −8 down.
Experiment [15] in a line: forskolin-driven CRE-LacZ activity in PC12 – cell-based, CRE-LacZ reporter, forskolin-stimulated, primary screen (AID 1146).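 Also: PC12 cells with 6xCRE LacZ reporter stimulated by forskolin 10 µM; beta-galactosidase reporter signal reflecting CREB driven transcription.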 Particulars: luminescence, 4.5 h, higher = more signal, called active from +8 up or from −8 down.
Experiment [16] addresses Streptavidin (Streptomyces avidinii) (UniProt P22629). The experiment in a line: compounds binding control protein streptavidin – biophysical, small-molecule microarray, 635/667 nm fluorescence, artefact control for SMM compound annotation, primary screen (AID 1147).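 Also: signal reflects streptavidin binding to arrayed compounds as a control protein.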 Particulars: higher = more signal.
A short description of experiment [17]: probe aInhba binding on compound microarray – biochemical, small-molecule microarray, 635/667 nm fluorescence, primary screen (AID 1148).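 Also: score merges 667nm spot fluorescence with signal-to-noise for antibody binding to printed compounds.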 The note with it: higher = more signal.
The target in experiment [18] is Torsin-1A (Homo sapiens) (UniProt O14656). Nature of the experiment: TOR1A wild-type binding on microarray – cell lysate, small-molecule microarray, lysate, 635/667 nm, primary screen (AID 1149). The note with it: COS7 hTOR1A-WT lysate, 635 nm fluorescence, higher = more signal.
Torsin-1A (Homo sapiens), sequence (O14656 whole entry, looked up): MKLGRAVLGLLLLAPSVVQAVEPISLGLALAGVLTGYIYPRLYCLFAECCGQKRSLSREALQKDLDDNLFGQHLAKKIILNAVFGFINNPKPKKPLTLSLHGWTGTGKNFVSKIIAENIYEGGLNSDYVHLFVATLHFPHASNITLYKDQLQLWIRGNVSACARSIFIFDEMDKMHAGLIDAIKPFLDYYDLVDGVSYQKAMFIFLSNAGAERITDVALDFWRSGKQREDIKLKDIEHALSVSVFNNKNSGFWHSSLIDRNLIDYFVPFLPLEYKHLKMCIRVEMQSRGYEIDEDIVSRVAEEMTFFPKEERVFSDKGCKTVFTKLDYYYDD
Experiment [19] shares this target. The experiment in a line: torsin A mutant lysate binding on microarrays – cell lysate, small-molecule microarray, COS7 lysate, 635/667 nm fluorescence, primary screen (AID 1150).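 Also: score pools 667 nm emission and signal to noise measuring lysate protein binding.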 The note with it: COS7 hTOR1A mutant lysate, 635 nm fluorescence, higher = more signal.
Experiment [20] deals with Sonic hedgehog protein (Shh). Nature of the experiment: Sonic hedgehog microarray binding compounds – biochemical, small-molecule microarray, 635/667 nm fluorescence, primary screen (AID 1151).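 Also: Shh protein binding to compounds spotted on small-molecule microarray slides; score combines spot fluorescence intensity with signal-to-noise across triplicate slides.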 Particulars: 635 nm fluorescence, higher = more signal.

Follistatin (Homo sapiens), sequence (P19883 whole entry, looked up): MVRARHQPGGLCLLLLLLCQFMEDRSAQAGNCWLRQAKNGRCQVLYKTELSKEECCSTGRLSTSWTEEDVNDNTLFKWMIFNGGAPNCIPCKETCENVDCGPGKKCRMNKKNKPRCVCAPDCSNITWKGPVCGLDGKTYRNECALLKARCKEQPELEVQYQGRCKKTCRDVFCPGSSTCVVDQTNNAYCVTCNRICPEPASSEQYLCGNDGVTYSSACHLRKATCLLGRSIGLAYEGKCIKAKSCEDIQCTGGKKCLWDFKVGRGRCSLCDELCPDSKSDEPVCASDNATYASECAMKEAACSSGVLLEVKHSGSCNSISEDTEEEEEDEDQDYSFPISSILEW
Streptavidin (Streptomyces avidinii), sequence (P22629 whole entry, looked up): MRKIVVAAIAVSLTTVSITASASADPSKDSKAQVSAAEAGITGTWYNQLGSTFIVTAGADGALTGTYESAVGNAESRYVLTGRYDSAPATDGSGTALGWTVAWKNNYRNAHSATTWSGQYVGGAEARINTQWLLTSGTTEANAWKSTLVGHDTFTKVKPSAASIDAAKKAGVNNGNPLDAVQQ

Consider `COC(=O)[C@@]1(Cc2ccccc2)[C@H]2c3cc(C(=O)N4CCCC4)n(Cc4cc(F)cc5c4OCOC5)c3C[C@H]2CN1C(=O)c1ccccc1`, for which the composite z-score in [1] is 0.69; in experiment [2] it was 1.24; in experiment [3], 0.366; in [4], 0.963; in experiment [5], -0.0178; in experiment [6], -0.575. Also, the composite z-score in experiment [8] is -0.359; in experiment [9] it was 0.711; in [11], 0.503; in experiment [16], 0.503; in experiment [17], 0.0982; in experiment [18], -0.0566. For the same compound, the composite z-score in experiment [19] is 1.26; in experiment [20], -0.457. Besides, the z-score was 0.487 in experiment [7]; 0.827 (inactive) in experiment [10]; 0.147 (inactive) in experiment [12]; -0.511 (inactive) in [13]; -0.185 (inactive) in experiment [14]; 0.444 (inactive) in experiment [15].
For `COCCCNC(=O)[C@@]1(Sc2ccc(C)cc2)CC(=O)N(Cc2cc(C(F)(F)F)cc(C(F)(F)F)c2)[C@@H]1c1ccc(CO)cc1`, the composite z-score in experiment [1] was 1.79; in experiment [2], 0.566; in experiment [3], 0.813; in experiment [4] it was 0.248; in [5] it was 1.06; in experiment [6], 0.686. The composite z-score in experiment [8] is 1.25; in [9] it was -0.271; in [11], 0.0054; in experiment [16], 0.072; in experiment [17] it was 0.0111; in experiment [18] it was 1.27. The composite z-score in experiment [19] came out at 0.389; in experiment [20], 1.68. Further, the z-score in [7] is 0.727; in [10] it was -0.363 (inactive); in experiment [12], -0.418 (inactive); in experiment [13] it was 0.126 (inactive); in experiment [14] it was 0.506 (inactive); in experiment [15], -1.15 (inactive).
With `C=C(CCCC)C(=O)CC[C@@H](OC(=O)c1cccnc1)c1ccccc1OCCO`, the composite z-score in [1] was -0.349; in [2], -0.107; in [3], -0.0523; in experiment [4] it was 0.48; in experiment [5], 0.865; in experiment [6], 1.34. The composite z-score in experiment [8] is 1.56; in experiment [9] it was 0.058; in [11], 0.047; in experiment [16], -0.368; in experiment [17], -0.128; in [18], 0.417. Besides, the composite z-score in [19] was determined as 0.781; in experiment [20], 1.76. For the same compound, the z-score in [7] is 1.24; in [10], -0.511 (inactive); in experiment [12] it was -1.55 (inactive); in experiment [13], -0.325 (inactive); in experiment [14], 4.16 (inactive); in [15], 1.04 (inactive).
Turning to `CC(CO)N1C(=O)[C@@H]2C3C(=O)OCCC/C=C\[C@H]3OC23C=CCN(Cn2nnc4ccccc42)C(=O)[C@@H]13` (stereo not given in full), the composite z-score was 3.15 in experiment [1]; -0.589 in experiment [2]; -0.923 in experiment [3]; -0.326 in [4]; -0.171 in experiment [5]; -0.614 in [6]. In addition, the composite z-score in experiment [8] is -0.13; in [9], -0.276; in experiment [11] it was -0.275; in experiment [16] it was -0.521; in experiment [17] it was -0.024; in [18], -1.02. Besides, the composite z-score was -0.296 in experiment [19] and 0.276 in experiment [20]. The z-score is 0.918 in [7]; 0.196 (inactive) in [10]; 0.39 (inactive) in experiment [12]; -1.36 (inactive) in [13]; -0.358 (inactive) in experiment [14]; -0.691 (inactive) in [15].
For the compound `CC(=O)n1cc(C(O)C2C=CC3C(=O)N(Cc4ccccc4)C(=O)C3N2n2cnnc2)c2ccccc21` (stereo not given), the composite z-score in experiment [1] is 0.483; in experiment [2], 0.0022; in experiment [3], 0.418; in experiment [4], 0.948; in experiment [5], 0.0251; in experiment [6], -0.465. Further, the composite z-score in experiment [8] was 0.204; in experiment [9] it was 0.505; in [11], 0.363; in [16], 1.05; in [17], -0.152; in experiment [18], -0.466. Besides, the composite z-score in experiment [19] is -0.0022; in experiment [20], 0.204. The z-score was -0.463 in experiment [7]; 0.702 (inactive) in experiment [10]; 0.276 (inactive) in [12]; 1.3 (inactive) in experiment [13]; 0.631 (inactive) in experiment [14]; -0.696 (inactive) in experiment [15].
